PubChem BioAssay (NCI)
About 83,000 compounds went through this panel and 20% of them were active in at least one assay; those are over-represented in the sample as a whole.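 Cell lines were cultured in 96-well plates, exposed to a single compound concentration, and assessed for percent growth 48 hours later.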 Active and inactive are the calls of the source. How the source made its calls: active means growth percent below 10; inactive means the rest.

System: HL-60(TB) leukemia
Assay: NCI-60 one-dose screen, 48 h (100 = growth as untreated, 0 = no growth, -100 = all killed)
Settings: 10 µM unless noted

Row | Compound | growth
1 | Nc1c(C(=O)c2ccc(Cl)cc2)sc(Nc2ccccc2)c1-c1nc2ccccc2s1 | 69.6% (inactive)
2 | NC(=O)c1noc(C(=O)c2ccccc2)c1N | 93.7% (inactive)
3 | CC(C)(C)c1cc(-n2c(-c3ccc(Cl)cc3)nc3cc(C(=O)Nc4ccc(Cl)cc4)ccc32)n[nH]1 | 51.3% (inactive)
4 | COc1ccc(N)c(N)c1 | 84.9% (inactive)
5 | Cc1cc2nc3ccc(N=Nc4ccc(N(C)C)cc4)cc3n(-c3ccccc3)c-2cc1=N | -2.79% (active)
6 | Cc1ccc(C(=O)NCCNc2nccc(-c3c(-c4cccc(F)c4)nc4sccn34)n2)cc1 | 95.5% (inactive)
7 | Cc1nc2ccccc2c(N)c1-c1cc(C)c2c(C)nc3ccccc3c2n1 | -66.5% (active)
8 | N=C(N)c1ccc(-c2ccc(-c3ccc4ccccc4c3)s2)s1 | -56.4% (active)
9 | COc1ccc(S(=O)(=O)NCCCNc2nccc(-c3c(-c4cccc([N+](=O)[O-])c4)nc4sccn34)n2)cc1 | 22.9% (inactive)
10 | Cc1cc(C(C#N)c2ccc(Cl)cc2)c(Cl)cc1NC(=O)c1cc(I)cc(I)c1O (configuration not stated) | 17.4% (inactive)
11 | O=C(CBr)OCc1ccc([N+](=O)[O-])o1 | 118% (inactive)
12 | C#COc1cccc(Nc2ncnc3cc(NC(=O)[C@H](C)Cl)ccc23)c1 | 99.4% [6.25 µM] (inactive)
13 | CN(C)C(=O)SC1=C(c2c(Cl)cccc2Cl)C(=O)c2ccccc21 | -35.7% (active)
14 | c1ccc2c(c1)OC1OC2Oc2ccccc21 | 80% (inactive)
15 | O=C(Nc1nc2ccc(OC(F)(F)F)cc2s1)c1ccc(F)cc1 | 14.3% (inactive)
16 | Cn1cc(-c2ccc3occ(-c4cccc(-c5ccncc5)c4)c3n2)cn1 | 2.9% (active)
17 | COc1ccc(-c2nc3c(N)c(CO)c(C)nc3o2)cc1 | 98.3% (inactive)
18 | CCOC(=O)C(NC(=O)C(Cl)Cl)C(O)c1ccccc1 (configuration not stated) | 113% (inactive)
19 | CCOC(=O)C1=C(CC(O)c2ccc(OC)cc2OC)NC(=O)NC1c1ccccc1 (configuration not stated) | -33.9% (active)

Row | Compound | growth
20 | COc1cc(C2CC(=O)Nc3c2c(C)nn3-c2nc3ccccc3[nH]2)cc(OC)c1O (configuration not stated) | 43.7% (inactive)
21 | COc1ccccc1/C=C1\Oc2cc(OCCN3CCCC3)ccc2C1=O | 97.1% (inactive)
22 | Nc1nc(OCc2ccccc2)c2[nH]cnc2n1 | 62.7% (inactive)
23 | CN[C@@H](CCCNC(N)=NC/C=C(/C)CCC=C(C)C)C(=O)N(C)[C@@H](CCCNC(N)=NCC=C(C)C)C(=O)N[C@H](C)[C@H](OS(=O)(=O)O)c1ccc(OS(=O)(=O)O)c(COS(=O)(=O)O)c1 | 83.5% (inactive)
24 | COC(=O)c1cc2c(=O)[nH]cc3c2c(n1)CCC3 | 74.6% (inactive)
25 | CC(=O)OCC1OC(OC2=C(CC=C(C)C)C(=O)c3ccccc3C2=O)C(OC(C)=O)C(OC(C)=O)C1OC(C)=O (configuration not stated) | -36.7% (active)
26 | CC(C)CSc1oc(-c2ccccc2)nc1S(=O)(=O)c1ccccc1 | 82% (inactive)
27 | Cc1ccc2cc3c(NC(=O)c4cccnc4)nn(C)c3nc2c1 | 87.8% (inactive)
28 | C=CC(=O)Nc1cc(Nc2nccc(-c3cn(C)c4ccccc34)n2)c(OC)cc1N(C)CCN(C)C | -65.8% (active)
29 | OC[C@@H](O)C(O[C@@H]1O[C@H](CO)[C@H](O)[C@H](O)[C@H]1O)[C@H](O)[C@@H](O)CO (some centres not stated) | 94.9% (inactive)
30 | CC(C)c1ccccc1NC(=O)N1CCC(C(C)C)CC1 | 105% (inactive)
31 | O=C(NCCOCCOCCNc1cccc2c1C(=O)N(C1CCCNC1=O)C2=O)c1cc2c(o1)C(=O)c1ccccc1C2=O (configuration not stated) | -1.81% (active)
32 | C=CC(=O)Nc1ccc(Nc2nccc(-c3ccc(N4CCCC4)c(C#N)c3)n2)cc1 | -71.8% (active)
33 | CNC(=O)c1cc(Oc2ccc(NC(=O)Nc3ccc(Cl)c(OC4CCCCC4)c3)c(F)c2)ccn1 | 82.9% (inactive)
34 | CCOC(=O)c1cc(C(=O)c2ccc(Cl)cc2)n2ccc(-c3cc[n+](CC(=O)c4ccc(OC)cc4)cc3)cc12 | 24.9% (inactive)
35 | COc1cc2c(cc1O)[C@@]1(C)[C@H](c3ccccc3Br)OC(=O)N1CC2 | 73.3% (inactive)
36 | COc1cc(Nc2ncc(F)c(Nc3ccc4c(n3)NC(=O)C(C)(C)O4)n2)cc(OC)c1OC | 103% (inactive)
37 | CC1OC(n2c3ccccc3c3c4c(c5c6ccccc6[nH]c5c32)C(=O)N(CCN[C@@H]2CCC[C@H]2N)C4=O)CC(O)C1O (some centres not stated) | 29.2% (inactive)
